Bioassay records deposited in PubChem BioAssay by National Center for Advancing Translational Sciences (NCATS).
Abeta rescue: restores growth of yeast expressing A-beta42 peptide. Potency, µM (doses to about 46.1 µM), usual class: activators. hit rate 0.063% among 410,000. yeast expressing A-beta42, growth rescue, OD600, 48 h; response scale: 0% DMSO, 100% iron-clioquinol control. AID 1347071; further: potency means the concentration at half of the fitted maximal effect; nearly all actives have a fitted effect of over 55% in size
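Yeast growth medium received pinned compounds, then yeast cells expressing toxic A-beta were added; plates incubated at 30 C for 48 hr. Growth read as absorbance at 600 nm, normalized to DMSO and equimolar FeCl3 plus clioquinol controls.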
FUS suppressor: suppressors of FUS proteinopathy in yeast; Potency, µM (highest dose often 76.6 µM), hits mostly activators; S. cerevisiae FUS-expressing, growth rescue, OD600, 24 h; hit rate 0.24% among 390,000;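 further: potency means the concentration at half of the fitted maximal effect; plate controls were DMSO vehicle for no effect and reference control for full effect; nearly all actives have a fitted effect of over 55% in size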
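Galactose (2%) drives FUS expression in yeast precultured in raffinose; seeding density OD 0.005. Test compounds incubated 24hr at 30C and 99% humidity before absorbance at 600 nm was measured.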
aSyn rescue: inhibitors of alpha-synuclein toxicity in yeast. Yeast expressing alpha-synuclein, growth rescue, BacTiter-Glo, 24 h. Potency, µM (top dose mostly 46.1 µM), for the others: at the top dose growth rescue (activation), actives largely listed as activators. hit rate 0.14% among 370,000; further: potency means the concentration at half of the fitted maximal effect; % of control where 0% means no effect; nearly all actives have a fitted effect of over 65% in size
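Screening used galactose-induced yeast with toxic alpha-synuclein levels, exposed to compound for 24 hr at 30 deg C. Cell growth, read with BacTiter-Glo luminescence, gave the measured signal.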
LDHA block: inhibitors of human lactate dehydrogenase A; purified LDHA, NADH/diaphorase-resazurin fluorescence; stronger effect = lower value; activity change, % (values are at about 110 or 230 µM); hit rate 0.15% among 480,000; in the data active means activity change below about -30%; inconclusive means mostly about -25% to -30%;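 further: plate controls were DMSO wells for no effect and wells without enzyme for full effect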
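Resorufin fluorescence (ex540/em590), read at 0 and 20 min after diaphorase/resazurin addition, reports the NADH left after a 5 min room-temperature reaction of 2 nM human LDH5 with 0.06 mM NADH and 0.2 mM pyruvate.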
IDH1 R132H inh: inhibitors of human mutant IDH1 R132H. IDH1-R132H enzyme, NADPH consumption, diaphorase/resazurin fluorescence. AID 602179. O75874. Potency, µM (top dose mostly 76.6 µM), without a hit: top-dose activity change, negative = inhibition, actives largely listed as inhibitors. hit rate 0.093% among 390,000; further: potency means the concentration at half of the fitted maximal effect; on the % scale 0 is the no-effect control and ±100 the full control effect; nearly all actives have a fitted effect of over 65% in size
Target sequence (O75874 whole entry R132H, stated change not applied): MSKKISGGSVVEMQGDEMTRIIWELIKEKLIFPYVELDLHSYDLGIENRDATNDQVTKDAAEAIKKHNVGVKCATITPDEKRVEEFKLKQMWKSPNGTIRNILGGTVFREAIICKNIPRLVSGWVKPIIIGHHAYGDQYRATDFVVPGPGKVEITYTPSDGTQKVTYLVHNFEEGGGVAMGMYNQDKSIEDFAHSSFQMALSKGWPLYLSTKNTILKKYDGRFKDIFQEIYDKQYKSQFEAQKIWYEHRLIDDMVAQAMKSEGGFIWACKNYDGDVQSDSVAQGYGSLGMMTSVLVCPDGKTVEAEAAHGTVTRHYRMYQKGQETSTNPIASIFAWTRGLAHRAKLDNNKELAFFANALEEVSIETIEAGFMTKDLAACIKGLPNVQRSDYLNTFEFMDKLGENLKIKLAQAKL
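IDH1-R132H (0.5 ug/mL dispensed) in pH 7.5 Tris buffer was preincubated 30 min with compound, then given a substrate mix of 0.016 mM NADPH and 2 mM alpha-KG for 80 min at room temperature; remaining NADPH was read by diaphorase/resazurin fluorescence.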
TDP43 rescue: inhibitors of TDP-43 toxicity in yeast; TDP-43 expressing yeast growth rescue, BacTiter-Glo, 24 h; Potency, µM (doses to about 46.1 µM), without a hit: top-dose growth rescue (activation), actives largely listed as activators; hit rate 1.8% among 410,000; further: potency means the concentration at half of the fitted maximal effect; % of control where 0% means no effect; nearly all actives have a fitted effect of over 50% in size
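Yeast cells expressing TDP-43 under galactose induction are exposed to compounds for 24 hr at 30 deg C. BacTiter-Glo luminescence measures growth, so protective compounds score as activators.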
Numbers without * were called inactive. A selection: hits, their analogues and other compounds. The true share with any hit is near 2%. Unless noted, the call rests on the fitted dose curve; in most records, active means well fitted curve in the direction sought with a large enough effect; inconclusive means small, poorly fitted or top-dose-only effect, or another doubt; inactive means no such curve, though single readings can be large; an effect the other way counts as inactive or inconclusive.

Results for COCCN=c1scc(-c2cc(OC)c(OC)c(OC)c2)n1/N=C/c1c(C)[nH]c2ccccc12 ?
Abeta rescue: inactive; FUS suppressor: 13µM*; aSyn rescue: -18%; LDHA block: -3; IDH1 R132H inh: 1%; TDP43 rescue: 22µM*

Results for N#Cc1nccnc1S(=O)(=O)c1cccs1 ?
Abeta rescue: inactive; FUS suppressor: inactive; aSyn rescue: -5%; LDHA block: -8; IDH1 R132H inh: 5%; TDP43 rescue: 13µM*

Results for Cc1cc(Cl)c(CO)c(Cl)n1 ?
LDHA block: -4

What do the screens show for `O=C(O)C(c1c[nH]c2cc(CO)ccc12)N1CCN(CCOc2ccc(Cl)cc2)CC1` (configuration not stated)?
LDHA block: -5

What do the screens show for `COc1cc(NS(=O)(=O)c2ccc(C)cc2C)cc2sc(NC(=O)c3ccccc3)nc12`?
LDHA block: -11

How did COc1nc(Nc2cccc(C(F)(F)F)c2)nc(OC)n1 do in these assays?
Abeta rescue: inactive; FUS suppressor: inactive; aSyn rescue: -9%; LDHA block: -1; IDH1 R132H inh: 7%; TDP43 rescue: 14µM*

What do the screens show for `Cc1cccn2cc(CN3CCN(S(=O)(=O)c4ccccc4)CC3)nc12`?
LDHA block: 3

How did S=C(NCCSc1ccc(Cl)cc1)NC1CCCC1 do in these assays?
LDHA block: -5

Results for Cc1cccc(Cn2c(-c3ccccc3)nc3ccccc32)c1 ?
Abeta rescue: inactive; FUS suppressor: inactive; LDHA block: 2; IDH1 R132H inh: 0%; TDP43 rescue: 14µM*

What do the screens show for `COc1ccc(C)c2sc(N3CCN(C(=O)c4cccc(F)c4)CC3)nc12`?
Abeta rescue: inactive; FUS suppressor: inactive; LDHA block: 2; IDH1 R132H inh: 13%; TDP43 rescue: 19%

How did CCCC(=O)Nc1ccc2nc(SCCOc3ccccc3)sc2c1 do in these assays?
Abeta rescue: inactive; FUS suppressor: inactive; LDHA block: 4; IDH1 R132H inh: 3%; TDP43 rescue: 22%

What do the screens show for `COc1ccc(NC(=O)c2ccccc2Cl)c2cccnc12`?
LDHA block: 41

Results for CN1CCc2c(sc3nc(SCC(=O)N4CCCCC4)n(-c4ccccc4)c(=O)c23)C1 ?
Abeta rescue: inactive; FUS suppressor: inactive; aSyn rescue: 5.6µM*; LDHA block: 1; IDH1 R132H inh: 14%; TDP43 rescue: -12%

Results for O=C(NCCc1ccccc1)c1ccc2nc(N3CCOCC3)sc2c1 ?
Abeta rescue: inactive; FUS suppressor: inactive; aSyn rescue: 0%; LDHA block: -18; IDH1 R132H inh: -2%; TDP43 rescue: inconclusive

How did CCC(=O)Nc1nc(C)c(-c2csc(Nc3ccc(OC)cc3)n2)s1 do in these assays?
LDHA block: 7

What do the screens show for `COc1cccc(NC(=O)c2cc(-c3ccccn3)nc3ccccc23)c1`?
Abeta rescue: inactive; aSyn rescue: -3%; LDHA block: -6; IDH1 R132H inh: 2%; TDP43 rescue: 25µM*

How did S=C(NCc1ccc(Cl)cc1)Nc1ccc(Br)cc1 do in these assays?
LDHA block: 5

How did Cc1ccc(-c2noc(CSc3nnc(C)n3-c3ccc(C)c(C)c3)n2)cc1 do in these assays?
Abeta rescue: inactive; FUS suppressor: inactive; LDHA block: -3; IDH1 R132H inh: -12%; TDP43 rescue: 35µM*

What do the screens show for `COc1ccc([C@H]2CC(=O)C=C(c3ccc(OC)nc3)C2)cc1`?
Abeta rescue: inactive; FUS suppressor: inactive; aSyn rescue: 6%; LDHA block: -12; IDH1 R132H inh: 5%; TDP43 rescue: inconclusive

How did COc1ccccc1OCCN1CSC(=S)N(C)C1 do in these assays?
Abeta rescue: inactive; FUS suppressor: inactive; aSyn rescue: -67%; LDHA block: -2; IDH1 R132H inh: -2%; TDP43 rescue: 20µM*

How did O=C(Nc1ccc2c(c1)OCO2)N1CCN(c2cccc(C(F)(F)F)c2)CC1 do in these assays?
Abeta rescue: inactive; FUS suppressor: inactive; aSyn rescue: -9%; LDHA block: 3; IDH1 R132H inh: -3%; TDP43 rescue: 10µM*

Results for C=CCn1c(C)cc(C(=O)CSc2nnc(NCc3ccccc3)s2)c1C ?
Abeta rescue: inconclusive; FUS suppressor: inactive; aSyn rescue: 2%; LDHA block: -7; IDH1 R132H inh: 10%; TDP43 rescue: 11µM*

Results for Cc1cc(C(C)(C)C)ccc1OCCN(C)C ?
Abeta rescue: inactive; FUS suppressor: inactive; aSyn rescue: 1%; LDHA block: -31*; IDH1 R132H inh: -1%; TDP43 rescue: -4%

What do the screens show for `CCC1CCCCN1C(=O)CSc1nc2ccccc2n1CCC#N` (configuration not stated)?
LDHA block: -7

Results for CCOc1cc(C2C(C#N)=C(N)Oc3cc(O)ccc32)ccc1OCc1ccccc1 (configuration not stated) ?
LDHA block: -17

What do the screens show for `O=C(NCc1cccc(Cl)c1)c1cccc2c(-c3cccnc3)coc12`?
Abeta rescue: inactive; FUS suppressor: inconclusive; aSyn rescue: 17%; LDHA block: -2; TDP43 rescue: 18µM*

Results for Cc1nnc(SCc2c(Cl)cccc2Cl)s1 ?
Abeta rescue: inactive; FUS suppressor: inactive; aSyn rescue: 9%; LDHA block: -3; IDH1 R132H inh: -3%; TDP43 rescue: 16µM*

How did Cc1cc(SCC(=O)NC2CCS(=O)(=O)C2)nc2c(C)cccc12 (configuration not stated) do in these assays?
LDHA block: 9

Results for COc1ccc(C)cc1NC(=O)CSc1nnc(COc2ccc(C)cc2)n1Cc1ccco1 ?
Abeta rescue: inactive; FUS suppressor: inactive; aSyn rescue: 1%; LDHA block: -1; IDH1 R132H inh: 0%; TDP43 rescue: 16µM*

How did CC(=O)Nc1ccc(N(C(=O)Cc2c[nH]c3ccccc23)C(C(=O)NC2CCCCC2)c2ccco2)cc1 (configuration not stated) do in these assays?
Abeta rescue: inactive; aSyn rescue: -2%; LDHA block: -4; IDH1 R132H inh: -1%; TDP43 rescue: 0%

Results for COc1ccc(/C=C(\C#N)c2nc3ccccc3n2C)c(OC)c1 ?
Abeta rescue: inactive; FUS suppressor: inactive; LDHA block: -4; IDH1 R132H inh: 0%; TDP43 rescue: 20µM*

How did Cc1ccc(Cl)cc1NC(=O)Nc1cn(CC(C)C)c(=O)c2ccccc12 do in these assays?
Abeta rescue: inactive; FUS suppressor: inactive; LDHA block: -40*; IDH1 R132H inh: 41%; TDP43 rescue: 13%
